Source: PubChem
DUX4 inh – DUX4-mediated transcription inhibition. AID 1224904. activity change, negative = inhibition, % (concentration not given with the values). 37,000 tested, 0.8% active. 293T-iDUX4 ZSCAN4-Gaussia luciferase reporter, 24 h; stronger effect = lower value;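 active = mean inhibition of at least 10% in the main channel, exceeding the control channel by a set limit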
Of the large screens only hits and unclear results are named; the others gave an inactive call. The full list was thinned out, with hits kept by preference.

COc1ccc(C#Cc2ccc([C@@H]3[C@@H](CO)N4CCCCN(Cc5ccccc5F)C[C@@H]34)cc2)cc1	DUX4 inh -30
COc1ccc(C#Cc2ccc([C@H]3[C@H](CO)N4CCCCN(Cc5ccccc5F)C[C@@H]34)cc2)cc1	DUX4 inh -21
COc1ccc2c3c([nH]c2c1)[C@H](CO)N(Cc1cccc(Cl)c1)CC31CCN(C(C)=O)CC1	DUX4 inh -67
OC[C@@H]1[C@@H](c2ccc(C#Cc3ccccc3F)cc2)[C@@H]2CN(CC3CCOCC3)CCCCN12	DUX4 inh -28
COc1ccc2c3c([nH]c2c1)[C@H](CO)N(C(C)=O)CC31CCN(Cc2ccccc2Cl)CC1	none
COCC(=O)N1CC2(CCN(Cc3ccccc3Cl)CC2)c2c([nH]c3cc(OC)ccc23)[C@H]1CO	none
C[C@H](CO)N1C[C@H](C)[C@@H](CN(C)S(=O)(=O)c2cccc(C#N)c2)OCc2ccccc2-c2c(n(C)c3ccccc23)C1=O	none
OC[C@H]1[C@@H](c2ccc(C#Cc3ccccc3F)cc2)[C@H]2CN(Cc3cncnc3)CCCCN21	none
O=C(C[C@H]1C[C@@H]2c3cc(NC(=O)NC4CCCC4)ccc3O[C@@H]2[C@@H](CO)O1)NCc1ccncc1	none
O=C(C[C@@H]1C[C@H]2c3cc(NC(=O)Cc4ccncc4)ccc3O[C@H]2[C@@H](CO)O1)NCc1cccc(F)c1	none
C[C@H](CO)N1C[C@H](C)[C@H](CN(C)S(=O)(=O)c2cccc(F)c2)OCc2ccccc2-c2ccccc2C1=O	DUX4 inh -21
O=C(C[C@@H]1C[C@@H]2c3cc(NC(=O)Cc4ccncc4)ccc3O[C@@H]2[C@@H](CO)O1)NCc1cccc(F)c1	none
CC(C)NC(=O)N(C)C[C@@H]1Oc2ncc(-c3ccccc3F)cc2C(=O)N([C@@H](C)CO)C[C@H]1C	none
COc1ccc(C#Cc2ccc([C@H]3[C@H]4CN(C(=O)Nc5ccccc5F)CCCCN4[C@H]3CO)cc2)cc1	none
COc1ccccc1CNC(=O)C[C@H]1C[C@H]2c3cc(NC(=O)CN(C)C)ccc3O[C@H]2[C@H](CO)O1	none
CCS(=O)(=O)N(C)C[C@@H]1N[C@H](CO)[C@@H]1c1ccc(C2=CCCCC2)cc1	none
COCC(=O)N(C)C[C@@H]1Oc2cc(C#CCC3CCCC3)ccc2S(=O)(=O)N([C@@H](C)CO)C[C@@H]1C	none
COc1ccc2c3c([nH]c2c1)[C@H](CO)N(Cc1ccccc1Cl)CC31CCN(C(C)=O)CC1	DUX4 inh -28
COc1ccc2c3c([nH]c2c1)[C@@H](CO)N(Cc1ccccc1Cl)CC31CCN(C(=O)C2CC2)CC1	DUX4 inh -21
CNC[C@H]1Oc2cc(C#CC(C)(C)O)ccc2S(=O)(=O)N([C@H](C)CO)C[C@@H]1C	none
CCCC(=O)N1CCC2(CC1)CN(Cc1ccc(Cl)cc1)[C@@H](CO)c1[nH]c3cc(OC)ccc3c12	DUX4 inh -50
CCC(=O)N1[C@@H]2Cn3c(ccc(-c4ccccc4)c3=O)[C@H]1[C@@H](C(=O)N(C)C)[C@@H]2CO	none
CN1[C@@H]2c3ccc(-c4ccc(F)cc4)c(=O)n3C[C@H]1[C@H](CO)[C@H]2C(=O)N1CCCCC1	none
C[C@H]1CN([C@@H](C)CO)C(=O)c2c(c3ccccc3n2C)-c2ccccc2CO[C@H]1CN(C)S(C)(=O)=O	none
Cc1noc(C)c1S(=O)(=O)N(C)C[C@@H]1OCCCC[C@H](C)Oc2ccc(NS(=O)(=O)c3cccs3)cc2C(=O)N([C@H](C)CO)C[C@H]1C	none
COc1ccccc1CNC(=O)C[C@H]1C[C@H]2c3cc(NC(=O)Cc4ccncc4)ccc3O[C@H]2[C@H](CO)O1	DUX4 inh -34
CCCNC(=O)N1CC2(CN(C)C2)c2c([nH]c3cc(OC)ccc23)[C@H]1CO	none
O=C(C[C@H]1C[C@H]2c3cc(NC(=O)Cc4ccncc4)ccc3O[C@H]2[C@H](CO)O1)NCc1cccc(F)c1	DUX4 inh -30
O=C(C[C@@H]1CC[C@@H]2[C@H](COC[C@H](O)CN2C(=O)c2cccnc2)O1)NCc1ccc(Cl)cc1	none
CCCNC(=O)[C@@H]1[C@@H](CO)[C@@H]2Cn3c(ccc(-c4ccc(F)cc4)c3=O)[C@H]1N2CC	none
COc1ccc2c3c([nH]c2c1)[C@@H](CO)N(Cc1ccc(Cl)cc1)CC31CCN(C(=O)CN(C)C)CC1	none
CC=Cc1ccc2n(c1=O)C[C@@H]1[C@@H](CO)[C@H](C(=O)NCC)[C@H]2N1C(=O)c1ccc(F)cc1 (mixture of isomers)	none
CC(=O)N(C)C[C@H]1OCc2ccccc2-c2c(n(C)c3ccccc23)C(=O)N([C@H](C)CO)C[C@@H]1C	none
O=C(NCC1CC1)[C@H]1[C@H](CO)[C@H]2Cn3c(ccc(-c4ccccc4F)c3=O)[C@@H]1N2Cc1cncnc1	none
CNC[C@@H]1Oc2ccc(NS(=O)(=O)c3cn(C)cn3)cc2CC(=O)N([C@H](C)CO)C[C@@H]1C	none
C[C@H](CO)N1C[C@H](C)[C@@H](CN(C)S(C)(=O)=O)OCc2ccccc2-c2c(n(C)c3ccccc23)C1=O	none
COc1ccc2c3c([nH]c2c1)[C@@H](CO)N(Cc1ccc(F)cc1)CC31CN(C)C1	none
CCS(=O)(=O)N1CC2(CN(Cc3ccccc3F)[C@@H](CO)c3[nH]c4cc(OC)ccc4c32)C1	DUX4 inh -46
C[C@@H]1CN([C@H](C)CO)C(=O)c2ccccc2-c2ccccc2CO[C@H]1CN(C)S(=O)(=O)c1cccc(F)c1	none
CN1C[C@H]2[C@@H](c3ccccc31)[C@H](CO)N2Cc1ccccc1F	none
C[C@@H]1CN([C@@H](C)CO)C(=O)Cc2cc(NS(=O)(=O)c3cn(C)cn3)ccc2O[C@@H]1CN(C)C(=O)NC1CCCCC1	none
C[C@H](NC(=O)C[C@@H]1C[C@@H]2c3cc(NS(C)(=O)=O)ccc3O[C@@H]2[C@H](CO)O1)c1ccccc1	none
Cc1cccc(S(=O)(=O)N(C)C[C@@H]2OCc3ccccc3-c3c(n(C)c4ccccc34)C(=O)N([C@@H](C)CO)C[C@H]2C)c1	DUX4 inh -53
CCCC#Cc1ccc([C@H]2[C@H](CO)N3CCCCN(CC4CCOCC4)C[C@@H]23)cc1	none
O=C(NCc1ccccn1)[C@@H]1[C@@H](CO)[C@@H]2Cn3c(cccc3=O)[C@H]1N2CC1CCCCC1	none
C[C@H](CO)N1C[C@H](C)[C@@H](CN(C)S(=O)(=O)c2ccc(F)cc2)OCc2ccccc2-c2c(n(C)c3ccccc23)C1=O	none
CCS(=O)(=O)N1CC2(CN(Cc3ccc4c(c3)OCO4)[C@@H](CO)c3[nH]c4cc(OC)ccc4c32)C1	none
COc1ccc2c3c([nH]c2c1)[C@@H](CO)N(Cc1ccccc1F)CC31CN(C)C1	none
OC[C@@H]1[C@@H](c2ccc(C#Cc3ccccc3F)cc2)[C@@H]2CN(Cc3cncnc3)CCCCN12	none
C[C@H]1CC=CC[C@H](c2ccc3c(c2)OCO3)NC(=O)[C@H](C)N(C)C(=O)c2ccccc2O1 (mixture of isomers)	none
C[C@@H]1CCCCO[C@@H](CN(C)S(=O)(=O)c2cn(C)cn2)[C@H](C)CN([C@@H](C)CO)C(=O)c2cc(NC(=O)c3ccncc3)ccc2O1	none
COCC#Cc1ccc([C@H]2[C@@H](CO)N3CCCCN(C(=O)Nc4cc(F)ccc4F)C[C@@H]23)cc1	none
COCC(=O)N1CCC2(CC1)CN(Cc1ccccc1Cl)[C@H](CO)c1[nH]c3cc(OC)ccc3c12	none
